Our source for the inhibition (reported as % activation of signal) values is PubChem BioAssay AID588458 (Sanford-Burnham Center for Chemical Genomics, 2011).

Several values for one entry are separate records, joined by “and”; a condition that tells them apart may be missing. Equal values may be shown once. The campaign covered roughly 360,000 compounds. About 3,000 (0.83%) were called active. Rule as the data show it: active = inhibition above about 50%; inactive = the rest. For the sample, actives were picked, then their nearest neighbours and some compounds at random. The source holds several records for some structures; these can differ, active in one and inactive in another.

The target of this assay is DNA (cytosine-5)-methyltransferase 1 (Homo sapiens) (UniProt P26358). Description: human DNMT1 methyltransferase inhibitors, primary screen, biochemical, molecular beacon, fluorescence, HinP1I cleavage, uHTS (AID 588458). The note with it: at 10 µM, stronger effect = higher value.
Chain of DNA (cytosine-5)-methyltransferase 1 (Homo sapiens) (P26358 504-1616 limits assumed): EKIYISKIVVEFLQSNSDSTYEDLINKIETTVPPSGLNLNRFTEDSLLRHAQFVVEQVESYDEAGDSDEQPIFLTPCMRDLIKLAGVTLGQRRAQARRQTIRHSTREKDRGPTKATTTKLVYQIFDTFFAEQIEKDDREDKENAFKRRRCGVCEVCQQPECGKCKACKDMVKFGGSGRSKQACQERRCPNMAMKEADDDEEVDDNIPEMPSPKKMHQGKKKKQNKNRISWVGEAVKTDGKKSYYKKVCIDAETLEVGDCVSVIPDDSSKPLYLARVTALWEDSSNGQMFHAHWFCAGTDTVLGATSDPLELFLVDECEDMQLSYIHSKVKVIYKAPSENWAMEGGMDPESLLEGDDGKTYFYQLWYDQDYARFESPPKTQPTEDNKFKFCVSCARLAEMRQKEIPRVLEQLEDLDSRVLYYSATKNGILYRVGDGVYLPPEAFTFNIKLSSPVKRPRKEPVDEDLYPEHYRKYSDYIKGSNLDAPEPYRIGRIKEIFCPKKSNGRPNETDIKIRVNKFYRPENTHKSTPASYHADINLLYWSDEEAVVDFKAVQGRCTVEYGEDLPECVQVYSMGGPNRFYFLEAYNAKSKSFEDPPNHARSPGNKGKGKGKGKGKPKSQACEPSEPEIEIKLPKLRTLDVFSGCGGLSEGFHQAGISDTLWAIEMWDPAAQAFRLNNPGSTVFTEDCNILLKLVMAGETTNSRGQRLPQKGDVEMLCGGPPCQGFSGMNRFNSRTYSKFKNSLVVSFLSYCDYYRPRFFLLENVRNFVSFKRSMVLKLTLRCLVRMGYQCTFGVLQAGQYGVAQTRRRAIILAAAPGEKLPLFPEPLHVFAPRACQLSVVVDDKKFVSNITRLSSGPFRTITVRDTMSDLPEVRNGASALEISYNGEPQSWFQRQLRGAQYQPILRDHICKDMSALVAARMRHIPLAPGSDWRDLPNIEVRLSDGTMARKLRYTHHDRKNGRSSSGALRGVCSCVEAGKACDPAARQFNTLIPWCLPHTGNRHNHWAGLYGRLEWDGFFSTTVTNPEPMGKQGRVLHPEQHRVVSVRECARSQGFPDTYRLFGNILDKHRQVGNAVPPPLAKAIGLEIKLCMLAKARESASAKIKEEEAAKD
With `OCCCC1CCCCN1Cc1nc(Cc2ccccc2Cl)no1` (stereo not drawn), the inhibition (reported as % activation of signal) was 0.35% (inactive).
For `COc1ccccc1NC(=O)C(CC(=O)O)Cc1cc(C)cc(C)c1` (stereo not drawn) the value was 7.02% (inactive); for `CSc1ccc(CNC(=O)c2ccc(NC(=O)C3=CSCCO3)cc2)cc1`, 62.1% (active).
To `CO/N=C/c1ccc(N2CCN(C(=O)c3cccc(Cl)c3)CC2)c([N+](=O)[O-])c1` belongs -5.17% (inactive); to `COc1ccc(C2=NOC3(CC(=O)N(c4ccc(Cl)cc4)C3=O)C2)c(OC)c1` (stereo not drawn), -6.34% (inactive); to `O=S(=O)(Nc1nccs1)c1ccc2c(c1)OCCO2`, 0.9% (inactive).
For `CCOc1ccc(-n2cnnn2)cc1S(=O)(=O)N1CCC(C)CC1C` (stereo not drawn) the value was 4.44% (inactive); for `O=C(Nc1cccc(F)c1)c1coc(=O)c(Br)c1`, -1.29% (inactive); for `Cc1onc(-c2ccccc2)c1C(=O)Nc1ccccc1C#N`, 86.5% (active) and -2.35% (inactive).
As for `COc1ccc(NC(=O)CN(C)C(=O)/C=C/c2cn(Cc3ccccc3)nc2-c2cccnc2)cc1`, the inhibition (reported as % activation of signal) is 2.58% (inactive).
For `O=C(COC(=O)CSc1ccccc1)Nc1ccc(F)cc1F` the value was -0.57% (inactive); for `O=C(CN1CCN(c2ncccn2)CC1)Nc1ccccc1C(F)(F)F`, 1.55% (inactive).
Take `CN1CCN(C(=O)c2ccccc2NC(=O)COc2ccccc2Cl)CC1`: the inhibition (reported as % activation of signal) was 0.74% (inactive).
For `NC(=S)NN=Cc1ccc(OC(=O)COc2cc(Cl)c(Cl)cc2Cl)cn1` the value was -3.17% (inactive).
For `O=C(Nc1ccccc1)c1cc2ccccc2[nH]1` the value was -1.95% (inactive); for `CCN(CCn1cccn1)Cc1nc(-c2ccc(C(=O)OC)cc2)no1`, -5.27% (inactive).
To `COc1ccc(C)cc1N(C(=O)Cn1nnc(-c2ccc(C)o2)n1)C(C(=O)NC1CCCC1)c1ccncc1` (stereo not drawn) belongs 0.4% (inactive); to `CCCCCCc1cc2cc(-c3nnc(-c4ccccc4)o3)c(=O)oc2cc1O`, 88.6% (active).
As to `CCc1nnc(NC(=O)c2cc(S(=O)(=O)N3CCN(CC)CC3)ccc2Cl)s1`, the inhibition (reported as % activation of signal) was 1.36% (inactive).
For `O=c1[nH]c(SCc2cccc(F)c2)nc2ccccc12` the value was -0.9% (inactive); for `COc1ccccc1CCNC(=O)C1CCN(C(=O)/C=C/c2ccccc2)CC1`, -0.55% (inactive).
For `Clc1ccc(C2=CSC3=Nc4cccc5cccc(c45)N23)cc1` the value was 61.1% (active); for `O=S(=O)(NCCc1ccc(Cl)cc1)c1cccs1`, -0.79% (inactive).
For `Cn1cccc1Cc1nnc(SCC(=O)NCc2ccc3c(c2)OCO3)n1CCc1ccccc1` the value was 6.75% (inactive); for `c1ccc2cc3c(NCCN4CCOCC4)ccnc3cc2c1`, 54.4% (active); for `O=C(CCc1n[nH]c(=O)[nH]c1=O)N/N=C/c1ccc(Br)o1`, 5.93% (inactive).
As for `CC(C)C(=O)Nc1oc(-c2ccccc2)cc1C#N`, the inhibition (reported as % activation of signal) was 1.41% (inactive).
To `Cc1ccc2c(CN3CCN(S(=O)(=O)c4ccccc4C(F)(F)F)CC3)cc(=O)oc2c1` belongs -2.32% (inactive); to `O=C(NCCc1cccc(F)c1)C1CC(O)CN1C(=O)Nc1ccccc1` (stereo not drawn), 7.51% (inactive).
For `CC(C)(C)N(Cc1ccccc1)C(=O)c1ccncc1` the value was 82.6% (active).
To `CC1CCN(C(=O)COC(=O)CCC(=O)c2cccs2)CC1` belongs 0.68% (inactive); to `COc1cc(-c2nnc(NC(=O)C3=COCCO3)o2)cc(OC)c1OC`, 0.63% (inactive).
Consider `Cc1ccc2cc(C)c(N3CCC(C)CC3)nc2c1`, for which the inhibition (reported as % activation of signal) was 80.8% (active).
For `O=C(COc1ccc([N+](=O)[O-])cc1)Nc1ccc(N2CCCC2)cc1` the value was 92.5% (active); for `NC(=O)CCC(NS(=O)(=O)c1ccc(Cl)cc1)C(=O)NCc1ccccc1Cl` (stereo not drawn), 4.11% (inactive).
To `COC(=O)COc1ccc2c(c1C)O/C(=C\c1ccco1)C2=O` belongs -2.61% (inactive); to `Cc1ccc(N2C(=O)CC(Nc3cccc4ccccc34)C2=O)cc1` (stereo not drawn), -1.89% (inactive); to `C/C(=N\Nc1ccccc1)c1cccs1`, -15% (inactive).
As for `O=C(COC(=O)c1cc(=O)[nH]c2ccccc12)Nc1nc(-c2cccc(Br)c2)cs1`, the inhibition (reported as % activation of signal) is -21.4% (inactive).
For `Cc1ccccc1NC(=O)CN1C(=O)N/C(=C\c2cccn2-c2cccc(C(=O)O)c2)C1=O` the value was 92.6% (active); for `COc1cc(F)ccc1-c1cc(C(=O)NCC2CCCCC2)[nH]n1`, -0.63% (inactive).
To `CNc1cc(-c2c(OC)cccc2OC)ncn1` belongs 5.78% (inactive).
To `CN(Cc1ccccc1)C(=O)CCC1CCN(C(=O)c2ccco2)CC1` belongs 0.12% (inactive); to `COc1ccc(Cc2nnc(NC(=O)Cc3cccs3)s2)cc1`, 113% (active); to `Cc1ccc(C(C(=O)NCC2CCCO2)N(C(=O)c2snc(C(N)=O)c2N)c2ccc(C(C)C)cc2)o1` (stereo not drawn), 0.65% (inactive).
In the case of `O=C(Nc1nnc(SCc2ccccc2Cl)s1)c1cccc([N+](=O)[O-])c1`, the inhibition (reported as % activation of signal) is -4.99% (inactive).
For `O=C(NCCN1CCOCC1)c1cc(Sc2cccc(Cl)c2)nc2ccccc12` the value was -4.33% (inactive); for `Cc1ccc(CN2CC(N3CCC(Cc4ccccc4)CC3)CS2(=O)=O)cc1` (stereo not drawn), -0.65% (inactive).
To `CCc1ccc(C(=O)C(C)OC(=O)CN2C(=O)NC3(CCCC3)C2=O)cc1` (stereo not drawn) belongs 3.64% (inactive); to `NC(CSC(c1ccccc1)(c1ccccc1)c1ccc(-c2ccccc2)cc1)C(=O)O` (stereo not drawn), 89% (active); to `CCOC(=O)C1CCCN(C(=O)c2ccc(C)c(F)c2)CC1` (stereo not drawn), 1.76% (inactive).
To `CCOc1ccc(CN2CCC(n3nccc3NC(=O)C3CC3)CC2)cc1CO` belongs 55.5% (active).
Consider `COc1cccc(NC(=O)CN(C)C(=O)c2cc(C3CC3)nn2-c2ccccc2)c1`, for which the inhibition (reported as % activation of signal) is -5.25% (inactive).
As to `Nc1ncnc(Nc2cccc(Cl)c2Cl)n1`, the inhibition (reported as % activation of signal) was 0.57% (inactive).
As to `COc1ccc(OCC(=O)NNC(=O)C2CCC2)cc1`, the inhibition (reported as % activation of signal) was 0.09% (inactive).
In the case of `CCOC(=O)/C(C#N)=C/c1ccc(OCC(=O)Nc2ccccc2)c(OC)c1`, the inhibition (reported as % activation of signal) was 59.5% (active).
For `Cc1ccc(C)c(C(O)c2ncc(-c3cccc4ccccc34)[nH]2)c1` (stereo not drawn) the value was -0.1% (inactive); for `COc1ccc(-c2[nH][nH]c(=O)c2NC(=O)c2ccc([N+](=O)[O-])cc2)cc1`, -19.5% (inactive).
To `COC(=O)CCCCC1=CCC2C(=O)C=C(O)C2C1` (stereo not drawn) belongs 92.7% (active); to `Cc1cnc(CN(C)C(=O)C2CCC(=O)N(CCc3cccc(F)c3)C2)[nH]1` (stereo not drawn), 1.88% (inactive); to `O=C(Nc1nonc1-c1ccc(Cl)cc1)c1ccco1`, 9.05% (inactive).
To `O=C(CSc1nc2ccccc2c(=O)[nH]1)Nc1nc(-c2ccc(Br)cc2)cs1` belongs 93.2% (active).
With `O=C1CC(Cc2ccc(Cl)cc2)C(=O)N1c1cc(Cl)ccn1` (stereo not drawn), the inhibition (reported as % activation of signal) is 1.99% (inactive).
Take `COc1ccc(C)cc1NC(=O)c1cc(-c2ccccc2)nc2c1cnn2C(C)C`: the inhibition (reported as % activation of signal) is -4.87% (inactive).
For `COc1ccc(NC(=O)CCCC(=O)c2ccccc2)cc1` the value was 0.13% (inactive).
To `COc1ccc(NCc2nnc(SCc3ccccc3)n2-c2ccc(OC)cc2)cc1` belongs -3.05% (inactive); to `N#Cc1cccc(NC(=O)COC(=O)c2ccccc2C(=O)c2ccc(Cl)c([N+](=O)[O-])c2)c1`, -3.9% (inactive); to `C=CC1=C(C(=O)O)N2C(=O)[C@@H](NC(=O)/C(=N/OCC(=O)O)c3csc(N)n3)[C@H]2SC1`, -43.7% (inactive).
To `CC(=O)Nc1ccccc1Sc1ccc2c3c(cccc13)C(=O)N(c1ccc(C)cc1)C2=O` belongs 73.9% (active); to `COc1ccc(C(=O)N2CCN(c3ccc(C(C)=O)cc3F)CC2)cc1S(=O)(=O)NC1CC1`, 3.83% (inactive).
Regarding `NC(=O)COc1ccc(NC(=O)c2ccccc2-c2ccccc2)cc1`, the inhibition (reported as % activation of signal) is 1.27% (inactive).
For `COc1cccc(C(=O)Nc2ccc3nc4n(c(=O)c3c2)CCCCC4)c1` the value was 3.72% (inactive).
In the case of `COC(=O)c1ccc(C(=O)NC2CC(C)(C)Cc3c2cnn3-c2ccc(F)cc2)nc1` (stereo not drawn), the inhibition (reported as % activation of signal) was -1.04% (inactive).
With `CC(=O)N1CCN(C(=O)c2cc(-c3ccc(C)o3)nc3ccccc23)CC1`, the inhibition (reported as % activation of signal) is 1.05% (inactive).
Turning to `COc1ccc(CC(=O)Nc2ccc(-c3nnc(-c4ccccc4)o3)cc2)cc1`, the inhibition (reported as % activation of signal) is 63.9% (active).
For `CCOc1cc(/C=C/C(=O)OCC(=O)NCCN2C(=O)CSC2=O)ccc1OCC(C)C` the value was 8.03% (inactive); for `Cc1oc(CC(C)C)c(CN2CCCC2)c1C(=O)O`, -0.29% (inactive).
Take `CCN1C(=O)c2cccc3c(S(=O)(=O)Nc4ccccc4O)ccc1c23`: the inhibition (reported as % activation of signal) was -3.81% (inactive).
For `Cc1nnc(N/N=C/c2ccccn2)[nH]c1=O` the value was 5.44% (inactive); for `Cc1cccc(CC(=O)N2CCN=C2SCc2ccc([N+](=O)[O-])cc2)c1`, -5.45% (inactive); for `c1ccc2c(-c3nn4nnnc4c4ccccc34)cccc2c1`, -1.65% (inactive).
As for `O=C(CN1CCCSc2ccccc21)N1CCN(S(=O)(=O)c2cccc(F)c2)CC1`, the inhibition (reported as % activation of signal) is 89.2% (active).
On to `CN(C(=O)COC(=O)c1cc(-c2ccco2)nc2ccccc12)C1CCS(=O)(=O)C1` (stereo not drawn), for which the inhibition (reported as % activation of signal) was 92.3% (active).
Consider `CCCCC(=O)Nc1c2c(nn1-c1ccc([N+](=O)[O-])cc1)CS(=O)(=O)C2`, for which the inhibition (reported as % activation of signal) was 0.28% (inactive).
To `COc1ccc(NC(=O)COC(=O)c2ccncc2)c(OC)c1` belongs 7.14% (inactive); to `COc1ccc(Br)cc1/C=N/Nc1ccc(S(=O)(=O)Nc2ccccc2C(=O)O)cc1[N+](=O)[O-]`, 97.5% (active); to `COc1ccc(CCNC(=O)C(=O)NCC2OCCN2S(=O)(=O)c2ccc(OC)c(C)c2)cc1` (stereo not drawn), -5.69% (inactive).
For `N/C(=N\S(=O)(=O)c1cc(C(F)(F)F)cc(C(F)(F)F)c1)c1cccs1`, the inhibition (reported as % activation of signal) was 3.6% (inactive).
